Inconclusive results are not listed. A call without a number means that no potency is given here. Calls of active or inactive are those of the source. The call rests on the fitted dose curve.
Potency means the concentration at half of the fitted maximal effect.

A short description of the assay: p53 small molecule agonists, cell-based qHTS assay: qHTS cell viability counter screen (AID 1963581). Further: nearly all actives have a fitted effect of over 45% in size. As to conditions: p53RE-bla HCT-116 viability, ATP luminescence, 16 h; series mostly up to 66 µM. An outline of the steps: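 Compounds are pinned onto HCT-116 p53RE-bla cells and left 16 h at 37 C. Following the reporter FRET read, ATP is quantified by CellTiter-Glo luminescence after 30 min at room temperature.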
A general note: Quantitative high-throughput screening tests each substance at several concentrations.
Consider `O=C=NCC1CCCC(CN=C=O)C1` (stereo not given), for which the Potency entry was “inactive”. `CC(CCO)CCCC(C)(C)O` (stereo not given): the Potency result is “inactive”. As to `Cc1ccc2ccc3cccc4ccc1c2c34`, the Potency result was “inactive”. `CCOc1ccc(NS(=O)(=O)c2ccc(N)cc2)nn1`: the Potency result was “inactive”. The same measure, in the same setting: then `COC(=O)c1cc(Cl)cc(Cl)c1`, with “inactive”; and `Oc1cc2ccccc2c2ccccc12`, with 10.2 µM (active); and `Cc1ccc(-c2ncc(Cl)cc2-c2ccc(S(C)(=O)=O)cc2)cn1`, with “inactive”. Regarding `Cc1[nH]c(C)c(Cl)c(=O)c1Cl`, the activity change, negative = cytotoxicity is 15.4% [at 13.5 µM] (inactive).

As for `CCCNCCC`, the Potency entry is “inactive”. Turning to `COc1cc(N)ccc1C`, the Potency entry was “inactive”. As to `Cc1ccc2c(c1)CCCN2`, the Potency entry was “inactive”.

As to `NCCCCCCNCCCCCCN`, the Potency entry is “inactive”. On the same count and under the same terms, the value for `CC(C)(C)C1CCCCC1=O` (stereo not given) was “inactive”; that for `CN(C)CCOCCO` was “inactive”. On the same count and under the same terms, then `CC1(C)CC(O)CC(C)(C)N1[O]`, with “inactive”. Take `C=CCCCCCCCCCCCCCC`: the activity change, negative = cytotoxicity is -15.7% [at 13.5 µM] (inactive). Take `CCN1C=CN(C)C1C` (stereo not given): the Potency result is “inactive”. On the same count and under the same terms, the value for `CC[N+](C)(CC)CCOC(=O)C1c2ccccc2Oc2ccccc21` was “inactive”. For `NCCCN(CCO)CCO`, the Potency entry is “inactive”. Take `O=Cc1cc(O)ccc1Br`: the Potency entry is “inactive”. On the same count and under the same terms, then `O=CN(CCO)CCO`, with “inactive”. Turning to `CCN(C(=O)N(CC)c1ccccc1)c1ccccc1`, the Potency entry was “inactive”. For the compound `CCC(CC)CO`, the Potency result was “inactive”.

With `CC/C=C\CC/C=C/CO`, the Potency entry is “inactive”. Regarding `CC(CSC(=O)c1ccccc1)C(=O)N1C[C@@H](Sc2ccccc2)C[C@H]1C(=O)O` (stereo not given in full), the activity change, negative = cytotoxicity is 14.1% [at 13.5 µM] (inactive). On to `Cc1ccccc1N=C(N)Nc1ccccc1C`, for which the Potency result was “inactive”. Turning to `C1C2OC2C2C1C1CC2C2OC12` (stereo not given), the Potency result is “inactive”. The same measure, in the same setting: the value for `CC[N+](CC)(CC)CCOC(=O)C(C1CCCC1)C1CCCC1` was “inactive”; that for `O=C1CCCCCCCCCCCC(=O)OCCO1` was “inactive”. The same measure, in the same setting: the value for `CCCCOC(=O)CCCCC(=O)OCCCC` was “inactive”; that for `c1cc[c]([Bi]([c]2ccccc2)[c]2ccccc2)cc1` was “inactive”. On the same count and under the same terms, the value for `C=C[Si](OC)(OC)OC` was “inactive”. For the compound `CC(CC=O)CCCC(C)(C)O` (stereo not given), the Potency entry is “inactive”. On the same count and under the same terms, the value for `CCOC(=O)C1=NN(c2ccccc2)C(=O)C1` was “inactive”; that for `Cc1c(Cl)cccc1Cl` was “inactive”; that for `O=C1c2cccc3c2[C@H](CCC3)CN1[C@@H]1CN2CCC1CC2` was “inactive”. On the same count and under the same terms, then `CCCCC(CC)COC(=O)c1ccccc1` (stereo not given), with “inactive”. On the same count and under the same terms, then `CN(C)CCOC(=O)C(c1ccccc1)C1(O)CCCC1` (stereo not given), with “inactive”. Regarding `CCN1CCC[C@H]1CNC(=O)c1c(OC)ccc(Br)c1OC`, the Potency entry was “inactive”. On the same count and under the same terms, then `CCCCCCCCCCCCCCCC(=O)OCC`, with “inactive”.

(Values after PubChem BioAssay (Tox21).)
